Some test systems named below: NCI-H23 lung; NCI-H226 lung; NCI-H322M lung; HOP-62 NSCLC; NCI-H460 lung; HOP-92 NSCLC; NCI-H522 lung; 786-0 renal; COLO 205 colon; DU-145 prostate; K-562 leukemia; MALME-3M melanoma; MDA-MB-231 breast; RXF 393 renal; SF-268 CNS; SF-295 CNS; SF-539 CNS; UACC-257 melanoma; M14 melanoma; A549/ATCC NSCLC.
Experiment in all cases: NCI-60 one-dose screen, 48 h (100 = growth as untreated, 0 = no growth, -100 = all killed)
What all share (conditions): 10 µM unless noted

About 83,000 compounds went through this panel and 20% of them were active in at least one assay; those are over-represented in the sample as a whole.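 Step 1: grow cells in 96-well plates. Step 2: add test compound at a single concentration. Step 3: incubate 48 h. Step 4: record percent growth.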 Values without a mark were called inactive. Activity calls are given as the source filed them. How the source made its calls: active means growth percent below 10; inactive means the rest.

For `Nc1nn2c(-c3cc4cc(Br)ccc4oc3=O)ccnc2c1N=Nc1ccccc1`, the growth was 1.73% (active) with NCI-H23 lung; -55.6% (active) in the assay on NCI-H226 lung; 8.62% (active) in the assay with NCI-H322M lung; 1.3% (active) with HOP-62 NSCLC; -28% (active) in the assay with NCI-H460 lung; -18.8% (active) with HOP-92 NSCLC. For the same molecule, the growth with NCI-H522 lung was -51.6% (active); with 786-0 renal, -3.59% (active); with COLO 205 colon, 80.2%; in the assay with DU-145 prostate it was 37.1%; in the assay with K-562 leukemia, 83.2%; with MALME-3M melanoma it was 26.2%. Besides, the growth in the assay with MDA-MB-231 breast was -36.8% (active); in the assay on RXF 393 renal, -53% (active); in the assay with SF-268 CNS, -28.4% (active); in the assay with SF-295 CNS, 9.13% (active); in the assay on SF-539 CNS, -84.4% (active); in the assay with UACC-257 melanoma, 61.8%. Also, in the assay on M14 melanoma, the growth is 74.9%.
As to `O=C(COc1ccc(/C=C2/C(=O)Nc3ccc(Cl)cc32)cc1)Nc1ccc(Br)cc1`, the growth was -53.6% (active) in the assay with NCI-H23 lung; -48.5% (active) with NCI-H226 lung; 0.856% (active) with NCI-H322M lung; -72.6% (active) in the assay on HOP-62 NSCLC; -31.6% (active) in the assay with NCI-H460 lung; -48.4% (active) in the assay with HOP-92 NSCLC. Moreover, the growth with NCI-H522 lung is -35% (active); in the assay with 786-0 renal, -78.9% (active); with COLO 205 colon, 2.47% (active); with DU-145 prostate it was -9.85% (active); in the assay with K-562 leukemia it was 2.94% (active); with MALME-3M melanoma, -41.5% (active). Besides, the growth in the assay with MDA-MB-231 breast was -33.7% (active); in the assay on RXF 393 renal it was -65.7% (active); in the assay on SF-268 CNS it was 16.7%; with SF-295 CNS, -59.7% (active); in the assay on SF-539 CNS, -84.9% (active); with UACC-257 melanoma it was 15.1%. The growth in the assay on M14 melanoma is -2.56% (active).
With `COC(=O)c1c(C(=O)OC)c2c3ccccc3c3ccccc3n2c1C(=O)C(C)(C)C`, the growth is 82.8% in the assay with NCI-H23 lung; 85.7% in the assay on NCI-H226 lung; 105% in the assay with NCI-H322M lung; 118% in the assay on HOP-62 NSCLC; 80.3% in the assay with NCI-H460 lung; 55.7% in the assay with HOP-92 NSCLC. Further, the growth with A549/ATCC NSCLC is 101%; in the assay on 786-0 renal, 86.6%; in the assay with COLO 205 colon, 80.1%; in the assay with DU-145 prostate, 95.7%; in the assay with K-562 leukemia it was 47.1%; in the assay on MALME-3M melanoma, 100%. Further, the growth is 73.5% in the assay with MDA-MB-231 breast; 82.3% in the assay with RXF 393 renal; 89.3% with SF-268 CNS; 81.7% in the assay with SF-295 CNS; 83.3% in the assay on SF-539 CNS; 94.8% with UACC-257 melanoma.
In the case of `Cc1ccc(Cl)cc1NC(=O)N/C(N)=N/c1nc2ccccc2s1`, the growth in the assay on NCI-H23 lung is -9.8% (active); in the assay on NCI-H226 lung, 0.832% (active); in the assay with NCI-H322M lung, 18.6%; in the assay with NCI-H460 lung it was -8.76% (active); with HOP-92 NSCLC, -23% (active); in the assay on NCI-H522 lung, -61.9% (active). In addition, the growth in the assay on A549/ATCC NSCLC was -36.9% (active); with 786-0 renal, -2.48% (active); with COLO 205 colon, -91.1% (active); in the assay on DU-145 prostate, -35% (active); in the assay with K-562 leukemia, 4.45% (active); with MALME-3M melanoma it was 15.6%. Besides, the growth is -42.7% (active) with MDA-MB-231 breast; -28.5% (active) in the assay on RXF 393 renal; 15.4% in the assay with SF-268 CNS; -49.6% (active) in the assay with SF-295 CNS; -51.2% (active) in the assay on SF-539 CNS; 44.8% in the assay with UACC-257 melanoma. The growth in the assay on M14 melanoma is -17.1% (active).
As to `CCN1CCN(Cc2ccc(C(=O)Nc3cccc(Nc4ccc5c(OC)cccc5n4)c3)cc2C(F)(F)F)CC1`, the growth was -96.1% (active) in the assay on NCI-H23 lung; -100% (active) in the assay on NCI-H322M lung; -63.5% (active) with HOP-62 NSCLC; -69% (active) with NCI-H460 lung; -75.1% (active) in the assay with HOP-92 NSCLC; -83.3% (active) in the assay on NCI-H522 lung. For the same molecule, the growth in the assay with A549/ATCC NSCLC is -68% (active); with 786-0 renal, -73% (active); in the assay on COLO 205 colon, -67.5% (active); in the assay on DU-145 prostate, -57.9% (active); with K-562 leukemia it was 0.423% (active); with MALME-3M melanoma, -94.8% (active). Moreover, the growth with MDA-MB-231 breast is -94% (active); in the assay on RXF 393 renal, -93.3% (active); in the assay with SF-268 CNS it was -19.1% (active); in the assay with SF-295 CNS it was -95.3% (active); with SF-539 CNS, -100% (active); in the assay with UACC-257 melanoma, -82.8% (active). Further, the growth in the assay with M14 melanoma is -74.8% (active).
For the molecule `COc1cc(CNC(=O)C[C@H](C)CCC=C(C)C)ccc1OCc1cn(-c2ccc(Br)cc2)nn1`, the growth with NCI-H23 lung is 60.1%; in the assay with NCI-H322M lung it was 99.6%; in the assay on HOP-62 NSCLC, 65.1%; in the assay with NCI-H460 lung, 74.2%; in the assay with HOP-92 NSCLC, 45.9%; in the assay with NCI-H522 lung it was 41.6%. Moreover, the growth was 78.6% in the assay on A549/ATCC NSCLC; 68.7% in the assay on 786-0 renal; 113% in the assay with COLO 205 colon; 92.7% in the assay with DU-145 prostate; 66.3% in the assay with K-562 leukemia; 85.4% with MALME-3M melanoma. Further, the growth was 80.6% in the assay with MDA-MB-231 breast; 61.8% with RXF 393 renal; 71.7% in the assay with SF-268 CNS; 63.2% with SF-295 CNS; 51.2% in the assay on SF-539 CNS; 86.3% with UACC-257 melanoma. Also, the growth in the assay on M14 melanoma was 97.2%.
Consider `COc1cc2cc(C(=O)N3C[C@@H](CCl)c4c3cc(OC(=O)N(C)CCSSCCN3CCOCC3)c3ccccc43)[nH]c2c(OC)c1OC`, for which the growth in the assay with NCI-H23 lung was -66.9% (active); in the assay with NCI-H226 lung, -17.2% (active); with NCI-H322M lung, 1.49% (active); in the assay on NCI-H460 lung it was 0.904% (active); in the assay with HOP-92 NSCLC, -16.1% (active); in the assay on NCI-H522 lung, -42.8% (active). For the same molecule, the growth in the assay on A549/ATCC NSCLC was -9.46% (active); in the assay with 786-0 renal, -65% (active); with COLO 205 colon it was -80.4% (active); in the assay on DU-145 prostate, -10.3% (active); in the assay with K-562 leukemia, 2.13% (active); in the assay with MALME-3M melanoma, -83.7% (active). Further, the growth is -20.2% (active) in the assay with MDA-MB-231 breast; -86.6% (active) in the assay on RXF 393 renal; 0.895% (active) with SF-268 CNS; -11.3% (active) in the assay with SF-295 CNS; -72% (active) with SF-539 CNS; -8.65% (active) with UACC-257 melanoma. Besides, the growth with M14 melanoma is -81.4% (active).

The values above are taken from PubChem BioAssay (NCI).
